Active and inactive are the calls of the source. Calls follow the shape of the dose curve; as a rule, active = well fitted curve in the direction sought with a large enough effect in the repeat runs; inconclusive = weak or mixed curves; inactive = flat fitted curve, though single readings scatter.
% is scaled to controls: 0 for no effect and ±100 for the full control effect.

This experiment in a line: qHTS assay to test for compound auto fluorescence at 535 nm (green) in HEK293 cells (AID 720680). The settings on record: green autofluorescence 485/535 nm; series mostly up to 91.3 µM. The source says:
U.S. Tox21 Program National Center for Advancing Translational Sciences [NCATS] NIH Chemical Genomics Center [NCGC] U.S. Environmental Protection Agency [EPA] National Institutes of Environmental Health Sciences [NIEHS] National Toxicology Program [NTP] U.S. Food and Drug Administration [FDA] Tox21 Assay Overview: Compound auto fluorescence often interferes with screening of the compound library against various biological targets and signaling pathways. Some of these compounds may have fluorophoric properties. Such properties may interfere with the assay outputs resulting in false positives and/or negatives. To decrease such complications and ensure the compound activities are relevant in terms of biological response, the Tox21 10K compound library was screened for auto fluorescence. From the fluorophores used as reporter signals in our screening assays, the auto fluorescence equivalencies of compounds against three fluorophores have been evaluated: Triamterene, Fluorescein and Rose Bengal sodium for blue, green and red fluorescence, respectively. The fluorescence intensities were measured using Excitation/Emission wavelengths at 405/460nm, 485/535nm and 540/590nm for blue, green and red labels, respectively. This assay includes the green fluorescence data.
Tox21 Assay Protocol Summary: 2,000 HEK293 cells in 5 uL of culture medium containing 10% dialyzed FBS per well were dispensed into black wall/clear bottom 1536-well plates using a Multidrop Combi Dispenser (Thermo Scientific). The assay plates were incubated for 4-5 hr at 37C to allow cell attachment to the well bottom, followed by the transfer of 23 nL compound or DMSO vehicle by a pintool work station (Kalypsys, San Diego, CA). After the assay plates were incubated overnight at 37C and 5% CO2, fluorescence intensities in the assay plates were measured by an Envision (PerkinElmer, Shelton, CT) plate reader using three labels for measuring blue, green and red fluorescence at […] 460, 535 and 590nm respectively.
With `CC(CC(=O)O)CC(C)(C)C` (stereo not given), the compound was classed as inactive.

For the compound `C[C@H](CCC(=O)O)[C@H]1CC[C@H]2[C@@H]3[C@H](O)C[C@@H]4C[C@H](O)CC[C@]4(C)[C@H]3C[C@H](O)[C@]12C`, the call was inactive.

`COc1ccc(N=Nc2cc(C)c(N=Nc3ccc(S(=O)(=O)O)cc3)cc2OC)cc1`: the call was inactive.

For the compound `BrC/C=C/CBr`, the fluorescence, % of fluorescein is 0.0238% [at 18.6 µM] (inactive).

On to `CN(C1CCCCC1)S(=O)(=O)c1ccccc1N`, for which the result was inactive.

As for `O=C(COCCOCCOCC(=O)Nc1c(I)cc(I)c(C(=O)O)c1I)Nc1c(I)cc(I)c(C(=O)O)c1I`, the call was inactive.

On to `CCCCC[Si](OCC)(OCC)OCC`, for which the compound was classed as inactive.

`O=C(O)Cc1cccc(-c2cc(CCCCCCc3ccc(O[C@H]4O[C@H](CO)[C@@H](O)[C@H](O)[C@@H]4O)c(-c4cccc(CC(=O)O)c4)c3)ccc2O[C@H]2O[C@H](CO)[C@@H](O)[C@H](O)[C@@H]2O)c1`: the outcome was inactive.

In the case of `C=CCOc1c(Br)cc(C(C)(C)c2cc(Br)c(OCC=C)c(Br)c2)cc1Br`, the result was inactive.

With `CCOC(=O)CCCCCCCCC(=O)OCC`, the compound was classed as inactive.

Regarding `COCCOCCOCCOC`, the call was inactive.

Take `CCNC(=O)/C=C/c1cccc(Br)c1`: the result was inactive.

In the case of `NCCc1ccn[nH]1`, the fluorescence, % of fluorescein was -0.0168% [at 18.6 µM] (inactive).

Regarding `O=C(c1ccc2c(c1)C(=O)OC2=O)c1ccc2c(c1)C(=O)OC2=O`, the result was inactive.

`CC(C)C(=O)c1ccccc1`: the compound was classed as inactive.

As for `CCCCOC(=O)C(C)OC(=O)CCC` (stereo not given), the compound was classed as inactive.

On to `NC(=O)NC(=O)Cc1ccccc1`, for which the compound was called inactive.

As for `COc1cc2c(Nc3ccc(Br)cc3F)ncnc2cc1OCC1CCN(C)CC1`, the compound was called inactive.

`C[C@H]1O[C@H](O[C@H]2[C@H](O)[C@@H](O)[C@@H](O[C@H]3[C@H](O)[C@@H](O)[C@H](O)O[C@@H]3CO)O[C@@H]2CO)[C@H](O)[C@@H](O)[C@@H]1N[C@H]1C=C(CO)[C@@H](O)[C@H](O)[C@H]1O`: the compound was classed as inactive.

In the case of `C=CCOC(=O)c1ccc(C(=O)OCC=C)c(C(=O)OCC=C)c1`, the compound was classed as inactive.

On to `CCCOC(=O)CCCCC(=O)OCCC`, for which the result was inactive.

With `CC(=O)OC(C(=O)c1ccccc1)c1ccccc1` (stereo not given), the compound was called inactive.

With `CCCCCCCCC(=O)OCC`, the compound was classed as inactive.

Consider `O=C(O)c1c(Cl)ccc(Cl)c1Cl`, for which the outcome was inactive.

As for `CNCc1ccccc1`, the compound was classed as inactive.

For `CC(C)COC(=O)CC(C(=O)OCC(C)C)S(=O)(=O)O` (stereo not given), the compound was classed as inactive.

As for `CC(=O)N(CC(O)CO)c1c(I)c(C(=O)NCC(O)CO)c(I)c(C(=O)NCC(O)CO)c1I` (stereo not given), the call was inactive.

For `O=S(=O)(O)SSS(=O)(=O)O`, the result was inactive.

Consider `CC(=O)OCC(=O)[C@@]1(O)[C@H](OC(C)=O)C[C@H]2[C@@H]3CCC4=CC(=O)C=C[C@]4(C)[C@@]3(F)[C@@H](O)C[C@@]21C`, for which the result was inactive.

Take `CN[C@@H]1[C@@H](O)[C@@H](O[C@@H]2[C@H](O)[C@H](O[C@H]3OC(CN)=CC[C@H]3N)[C@@H](N)C[C@H]2N)OCC1(C)O` (stereo not given in full): the compound was called inactive.

Regarding `NS(=O)(=O)c1ccc(Cl)c(S(N)(=O)=O)c1`, the compound was called inactive.

For `CCCCCC1Nc2cc(C(F)(F)F)c(S(N)(=O)=O)cc2S(=O)(=O)N1` (stereo not given), the result was inactive.

Turning to `CCCCCCCCCCCCC`, the result was inactive.

On to `Nc1ccc(/C=C/c2ccc(N)cc2S(=O)(=O)O)c(S(=O)(=O)O)c1`, for which the outcome was inactive.

On to `C[Si]1(C)N[Si](C)(C)N[Si](C)(C)N1`, for which the call was inactive.

On to `CCCCOC(=O)[C@@H](C)Oc1ccc(Oc2ccc(C(F)(F)F)cn2)cc1`, for which the compound was classed as inactive.

For `OC(CCN1CCCCC1)(c1ccccc1)c1ccccc1`, the compound was classed as inactive.

Regarding `Nc1ccc(S(=O)(=O)Nc2ccccn2)cc1`, the fluorescence, % of fluorescein is 0.0233% [at 18.6 µM] (inactive).

As to `CCC1COC(=O)O1` (stereo not given), the result was inactive.

For `C=C(C)C(=O)OCCCCCCOC(=O)C(=C)C`, the result was inactive.

These data come from PubChem BioAssay (Tox21).
